Values without a mark were called inactive.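 Rule for the calls, unless noted: active = inhibition over a set limit, the all-compound mean plus 3 SD, in both replicate runs; inconclusive = over that limit in just one replicate run; inactive = at or under that limit in both runs.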 Records with an inconclusive call do not appear.

The nature of the first experiment: growth suppression of PTEN-deleted HCT116, pilot screen, cell-based, HCT116 clonal line, CellTiter-Glo (AID 824;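 active = viability at or below 27.92% in each of two runs, the all-compound median minus 4 SD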;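 note: 0% = 20 µM Hyamine control and 100% = vehicle cell control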). The conditions noted are these: 60 h, at 10 µM, stronger effect = lower value. (ATP-based viability assays read luminescence as a measure of living cells.)
The term viability denotes a read-out of living cells in per cent, often relative to untreated cells. Consider `CCOC(=O)N1CCN(C(=O)C2CCCN(Cc3nc(-c4ccc(Cl)cc4)oc3C)C2)CC1` (stereo not given), for which the viability is 46.5%.

Turning to `CCCCN(C)C(=O)C(Cc1ccccc1)NS(=O)(=O)c1ccc2c(c1)CCC(=O)N2` (stereo not given), the viability is 90.2%.

As to `COC(=O)c1ccc(OCC(O)CN2CCC(C)CC2)cc1` (stereo not given), the viability was 94.1%.

Regarding `CCC(=O)Nc1ccc(C(=O)n2nc(C)cc2C)cc1`, the viability is 98.9%.

As for `CC1CCc2nc3ccc(S(=O)(=O)N4CCC(C(=O)NC5CCCC5)CC4)cc3c(C(=O)O)c2C1` (stereo not given), the viability was 95.4%.

Consider `COc1ccc(S(=O)(=O)N2CCC(C(=O)N3CCOCC3)CC2)cc1OC`, for which the viability is 94.8%.

Turning to `O=C(CCCCn1c(=O)[nH]c2ccccc2c1=O)NCCc1c[nH]c2ccccc12`, the viability was 93.7%.

On to `O=C1C(Cl)=C(NCC2CCCO2)C(=O)N1C1CCCCC1` (stereo not given), for which the viability was 90.2%.

Take `Cc1cc2cc(CNC(=O)c3ccco3)ccc2n1C`: the viability is 94.4%.

With `CCOC(=O)N1CCN(C(=O)CN(c2cc(Cl)ccc2OC)S(=O)(=O)c2ccccc2)CC1`, the viability was 84.1%.

As for `O=C(NCCSCc1ccco1)c1ccc(CN2CCOCC2)cc1`, the viability was 99.7%.

For `CC(C)(C)NC(=O)CSc1nc(O)cc(=O)n1-c1ccccc1F`, the viability is 101%.

Turning to `Cc1sc2nc(CSc3nnc(Cc4cccs4)n3C3CCCCC3)[nH]c(=O)c2c1C`, the viability is 90%.

Take `COc1ccccc1C1NC(=O)NC(C)=C1C(=O)Nc1cccc(C)c1C` (stereo not given): the viability is 102%.

For the molecule `CC(C)Sc1nnc(Cn2c(=O)sc3ccccc32)n1-c1ccccc1`, the viability is 86.5%.

For `CCCCC(=O)Nc1ccc(Br)cc1C(=O)O`, the viability is 97.8%.

`c1csc(Cc2nc3ccccc3[nH]2)c1`: the viability was 100%.

On to `Cc1noc(NS(=O)(=O)c2ccc(N3Cc4ccccc4C3=O)cc2)c1C`, for which the viability was 104%.

With `COCCNC(=O)c1cc2c(=O)n3cccc(C)c3nc2n1C`, the viability was 33.9%.

As for `Cc1ccc(C)c(Cn2c(CN(C)Cc3ccccc3)nc3c2c(=O)n(C)c(=O)n3C)c1`, the viability was 61.5%.

As for `CCOc1ccccc1NC(=O)CSc1nnc(-c2ccccn2)n1Cc1ccco1`, the viability was 98.5%.

In the case of `Cc1nnc(SCCn2c(N3CCCC(C)C3)nc3c2c(=O)n(C)c(=O)n3C)s1` (stereo not given), the viability was 97.2%.

With `CC1Cc2nc(SCC(=O)Nc3ccc4c(c3)OCO4)n(CCc3ccccc3)c(=O)c2S1` (stereo not given), the viability was 87.1%.

On to `COc1ccccc1CNC(=O)c1cnc2ccccn2c1=O`, for which the viability is 90.5%.

Regarding `COc1ccccc1NC(=O)CSc1nnc(-c2ccco2)n1Cc1ccco1`, the viability was 90.5%.

Take `COc1ccc(Cl)cc1S(=O)(=O)n1ccnc1C(C)C`: the viability was 93.3%.

As to `O=C(CNS(=O)(=O)c1cccs1)Nc1ccc2c(c1)OCCO2`, the viability was 90.9%.

For `O=C(NCCCN1CCOCC1)c1ccco1`, the viability was 96.2%.

On to `CCCCn1c(=NC(=O)c2cccnc2)c(C(=O)OCC)cc2c(=O)n3ccccc3nc21`, for which the viability was 88.1%.

`Cc1ccc2oc(=O)c3cnn(CC(=O)NCCN4CCOCC4)c3c2c1`: the viability is 97.7%.

Consider `Cc1nc(CCNC(=O)COc2ccccc2)cs1`, for which the viability is 96.5%.

As to `CC(C)(C)n1nc2c(c1NC(=O)c1ccc(Br)cc1)CS(=O)C2` (stereo not given), the viability is 99.2%.

Take `O=C(NCc1ccc(Cl)cc1)C1CCCN(S(=O)(=O)c2cnc[nH]2)C1` (stereo not given): the viability was 92.4%.

`CC1(C)CC(=O)C2=C(C1)OC(N)=C(C#N)C2c1ccc(OC(=O)N2CCOCC2)cc1` (stereo not given): the viability is 105%.

In the case of `CSc1nnc2n(-c3ccc(C)cc3)c(=O)c3c4c(sc3n12)COC(C(C)C)C4` (stereo not given), the viability is 31.6%.

`COCCN1C(=O)c2oc3ccccc3c(=O)c2C1c1ccc(O)c(OC)c1` (stereo not given): the viability was 93.2%.

As to `O=C1NC(=O)C(CC(=O)N(Cc2ccco2)C2(C(=O)NC3CCCCC3)CCCCC2)N1` (stereo not given), the viability is 93.4%.

Consider `O=C(NCc1cccs1)C1CCCN1S(=O)(=O)c1ccccc1F` (stereo not given), for which the viability was 90.7%.

As for `CCOC(=O)N1CCC(N2C(=O)c3ccccc3C2Nc2cc(OC)c(OC)c(OC)c2)CC1` (stereo not given), the viability was 79.2%.

`O=C(O)c1ccc(Cl)c2c1C1C=CCC1C(c1ccccn1)N2` (stereo not given): the viability is 94.6%.

A short description of the next experiment: inhibitors of the yeast RAM network, pilot screen, dse1pr::URA3 reporter, 5-FOA selection (AID 869).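 Note: 0% = DMSO wells with no growth and 100% = 10 µM 1-NA-PP1 with full growth; RAM network block rescues cells from 5-FOA so hits raise OD615 growth.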 As to conditions: S. cerevisiae dse1pr::URA3 5-FOA growth, OD615, 2 d; at 10 µM; stronger effect = higher value; strain carries analog-sensitive mutant Cbk1 kinase.
Usually inhibition stands for the change of the read-out against control, counted positive when it falls. Turning to `CCOC(=O)N1CCN(C(=O)C2CCCN(Cc3nc(-c4ccc(Cl)cc4)oc3C)C2)CC1` (stereo not given), the inhibition was 0.12%.

As to `CCCCN(C)C(=O)C(Cc1ccccc1)NS(=O)(=O)c1ccc2c(c1)CCC(=O)N2` (stereo not given), the inhibition is 1.44%.

Consider `COC(=O)c1ccc(OCC(O)CN2CCC(C)CC2)cc1` (stereo not given), for which the inhibition was 0.835%.

For the molecule `CCC(=O)Nc1ccc(C(=O)n2nc(C)cc2C)cc1`, the inhibition was 1.12%.

On to `CC1CCc2nc3ccc(S(=O)(=O)N4CCC(C(=O)NC5CCCC5)CC4)cc3c(C(=O)O)c2C1` (stereo not given), for which the inhibition is 1.08%.

`COc1ccc(S(=O)(=O)N2CCC(C(=O)N3CCOCC3)CC2)cc1OC`: the inhibition is 0.825%.

As to `O=C(CCCCn1c(=O)[nH]c2ccccc2c1=O)NCCc1c[nH]c2ccccc12`, the inhibition is 0.945%.

In the case of `O=C1C(Cl)=C(NCC2CCCO2)C(=O)N1C1CCCCC1` (stereo not given), the inhibition was 1.46%.

For the molecule `Cc1cc2cc(CNC(=O)c3ccco3)ccc2n1C`, the inhibition was 1.89%.

With `CCOC(=O)N1CCN(C(=O)CN(c2cc(Cl)ccc2OC)S(=O)(=O)c2ccccc2)CC1`, the inhibition was 1.68%.

For the molecule `O=C(NCCSCc1ccco1)c1ccc(CN2CCOCC2)cc1`, the inhibition was 1.59%.

As for `CC(C)(C)NC(=O)CSc1nc(O)cc(=O)n1-c1ccccc1F`, the inhibition is 0.91%.

In the case of `Cc1sc2nc(CSc3nnc(Cc4cccs4)n3C3CCCCC3)[nH]c(=O)c2c1C`, the inhibition is 3.25%.

For the molecule `COc1ccccc1C1NC(=O)NC(C)=C1C(=O)Nc1cccc(C)c1C` (stereo not given), the inhibition was 0.77%.

As for `CC(C)Sc1nnc(Cn2c(=O)sc3ccccc32)n1-c1ccccc1`, the inhibition was -0.63%.

With `CCCCC(=O)Nc1ccc(Br)cc1C(=O)O`, the inhibition is 1.95%.

Consider `c1csc(Cc2nc3ccccc3[nH]2)c1`, for which the inhibition was 2.71%.

For the molecule `Cc1noc(NS(=O)(=O)c2ccc(N3Cc4ccccc4C3=O)cc2)c1C`, the inhibition was 1.45%.

On to `COCCNC(=O)c1cc2c(=O)n3cccc(C)c3nc2n1C`, for which the inhibition was 1.85%.

As for `Cc1ccc(C)c(Cn2c(CN(C)Cc3ccccc3)nc3c2c(=O)n(C)c(=O)n3C)c1`, the inhibition is 2.2%.

Consider `CCOc1ccccc1NC(=O)CSc1nnc(-c2ccccn2)n1Cc1ccco1`, for which the inhibition is 0.955%.

For `Cc1nnc(SCCn2c(N3CCCC(C)C3)nc3c2c(=O)n(C)c(=O)n3C)s1` (stereo not given), the inhibition is 2.31%.

As for `CC1Cc2nc(SCC(=O)Nc3ccc4c(c3)OCO4)n(CCc3ccccc3)c(=O)c2S1` (stereo not given), the inhibition is 2.35%.

Turning to `COc1ccccc1CNC(=O)c1cnc2ccccn2c1=O`, the inhibition is 0.36%.

Regarding `COc1ccccc1NC(=O)CSc1nnc(-c2ccco2)n1Cc1ccco1`, the inhibition was 1.39%.

Consider `COc1ccc(Cl)cc1S(=O)(=O)n1ccnc1C(C)C`, for which the inhibition is 1.74%.

In the case of `O=C(CNS(=O)(=O)c1cccs1)Nc1ccc2c(c1)OCCO2`, the inhibition was 1.3%.

As for `O=C(NCCCN1CCOCC1)c1ccco1`, the inhibition is 0.23%.

With `CCCCn1c(=NC(=O)c2cccnc2)c(C(=O)OCC)cc2c(=O)n3ccccc3nc21`, the inhibition was 0.685%.

On to `Cc1ccc2oc(=O)c3cnn(CC(=O)NCCN4CCOCC4)c3c2c1`, for which the inhibition was 1.15%.

As to `Cc1nc(CCNC(=O)COc2ccccc2)cs1`, the inhibition was 1.14%.

`CC(C)(C)n1nc2c(c1NC(=O)c1ccc(Br)cc1)CS(=O)C2` (stereo not given): the inhibition is 0.495%.

Turning to `O=C(NCc1ccc(Cl)cc1)C1CCCN(S(=O)(=O)c2cnc[nH]2)C1` (stereo not given), the inhibition is 2.04%.

Regarding `CC1(C)CC(=O)C2=C(C1)OC(N)=C(C#N)C2c1ccc(OC(=O)N2CCOCC2)cc1` (stereo not given), the inhibition is 1.12%.

For the molecule `CSc1nnc2n(-c3ccc(C)cc3)c(=O)c3c4c(sc3n12)COC(C(C)C)C4` (stereo not given), the inhibition was -0.285%.

In the case of `COCCN1C(=O)c2oc3ccccc3c(=O)c2C1c1ccc(O)c(OC)c1` (stereo not given), the inhibition is 0.49%.

Consider `O=C1NC(=O)C(CC(=O)N(Cc2ccco2)C2(C(=O)NC3CCCCC3)CCCCC2)N1` (stereo not given), for which the inhibition was -0.005%.

For `O=C(NCc1cccs1)C1CCCN1S(=O)(=O)c1ccccc1F` (stereo not given), the inhibition is 0.91%.

With `CCOC(=O)N1CCC(N2C(=O)c3ccccc3C2Nc2cc(OC)c(OC)c(OC)c2)CC1` (stereo not given), the inhibition was 0.24%.

Turning to `O=C(O)c1ccc(Cl)c2c1C1C=CCC1C(c1ccccn1)N2` (stereo not given), the inhibition was 2.31%.

These data come from PubChem BioAssay.
